TMEM16A act = TMEM16A chloride channel activators or potentiators, primary screen, cell-based, HTS; HEK293 TMEM16A/YFP-H148Q/I152L, iodide quench fluorescence; active compounds read low; B-score at 10 µM; 340,000 compounds, 0.3% hits;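 active means fluorescence-ratio B-score plate-corrected deviation score at least 3 library SD below zero, with starting fluorescence score within 5 deviations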;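 further: channel opened by trigger with iodide after compound preincubation; score built on the fluorescence ratio of max minus min over baseline; more negative score means more quench and so TMEM16A activation or potentiation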
ANO1 block = TMEM16A chloride channel inhibitors, primary screen, cell-based, HTS; 310,000 compounds, 1.2% hits; AID 588511, 2011; HEK293 TMEM16A/YFP iodide influx fluorescence, ionomycin; normalized B-score (activity score, 25-100; higher = stronger inhibition) at 10 µM; Anoctamin-1 (Mus musculus), Q8BHY3;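 active means ratio plate-corrected score three or more library SD toward inhibition, starting fluorescence score within five deviations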;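 further: score derived from kinetic fluorescence span divided by baseline fluorescence per well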
CHT allo act = CHT positive allosteric modulators, primary screen, cell-based, membrane potential dye, choline EC20; 310,000 compounds, 0.49% hits; B-score at 10 µM; CHT-expressing cells; active compounds read high; LV-AA mutant CHT in HEK293 cells; High affinity choline transporter 1 (Homo sapiens), Q9GZV3;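 active means initial fluorescence not abnormally high and integrated response B-score, plate-corrected, over 3 SD above library mean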
Target sequence (Q9GZV3 whole entry, looked up): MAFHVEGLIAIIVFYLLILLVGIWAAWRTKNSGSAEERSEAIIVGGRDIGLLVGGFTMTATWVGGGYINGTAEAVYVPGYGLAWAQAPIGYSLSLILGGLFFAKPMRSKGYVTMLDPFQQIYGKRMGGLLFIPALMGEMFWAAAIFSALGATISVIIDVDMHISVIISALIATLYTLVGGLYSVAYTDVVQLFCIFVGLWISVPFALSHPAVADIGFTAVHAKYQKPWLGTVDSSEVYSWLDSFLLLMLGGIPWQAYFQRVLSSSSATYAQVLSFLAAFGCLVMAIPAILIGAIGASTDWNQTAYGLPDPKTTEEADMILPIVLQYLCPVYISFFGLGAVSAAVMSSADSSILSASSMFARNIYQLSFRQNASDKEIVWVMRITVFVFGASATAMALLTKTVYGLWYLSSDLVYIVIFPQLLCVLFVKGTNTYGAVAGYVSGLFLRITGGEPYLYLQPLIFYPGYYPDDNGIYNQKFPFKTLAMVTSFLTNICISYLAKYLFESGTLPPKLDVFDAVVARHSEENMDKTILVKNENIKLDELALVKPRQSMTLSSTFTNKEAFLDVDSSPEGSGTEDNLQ
Rce1 inh = yeast Rce1p protease inhibitors, primary screen, biochemical, fluorescence, cell-free homogeneous; CAAX prenyl protease 2 (Saccharomyces cerevisiae (strain ATCC 204508 / S288c)), Q03530; yeast membranes, quenched prenylated peptide cleavage fluorescence; calls only; 290,000 compounds, 0.27% hits;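 active means fall in fluorescence gain of 50% or more versus controls, with final raw signal at or below 3038400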;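 further: plate controls were neutral control wells for no effect and wells lacking membranes for full effect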
Kir21 inh = inhibitors of mouse Kir2.1 inward-rectifier potassium channel | HEK293-Kir2.1, FluxOR thallium flux fluorescence; active compounds read low | B-score at 10 µM | 310,000 compounds, 0.85% hits;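 active means fluorescence ratio B-score at or below minus 3 SD of library scores, with starting-brightness B-score within 2 SD, cut at about -4.2 in these data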;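 further: channel flux triggered by added potassium and thallium sulfate stimulus; B-score of peak minus minimum fluorescence over baseline after thallium stimulus; more negative B-score means stronger Kir2.1 block with less thallium influx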
CHT inh = inhibitors of human choline transporter CHT. AID 488975, 2010. CHT-expressing cells, membrane potential dye, choline response; active compounds read low. B-score at 10 µM. 310,000 compounds, 0.86% hits;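 active means B-score over 3 SD under the library average, and starting fluorescence ratio not unusually high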;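 further: choline stimulus applied at its EC90 after an EC20 pre-addition; B-score computed on integrated fluorescence ratio after choline addition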
hERG inh = hERG channel inhibition, counter-screen for Kir2.1 inhibitor project, cell-based, thallium flux. shares compounds with Kir21 inh. hERG-expressing cells. inhibition, % at 10 µM. 320 compounds, 20% hits;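 further: host cells are CHO cells stably expressing hERG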
KCNK9 inh = KCNK9 channel inhibition, selectivity assay for Kir2.1 inhibitor project, cell-based | 320 compounds, 5% hits | AID 2329, 2010 | KCNK9-expressing cells, ion flux inhibition | shares compounds with Kir21 inh | inhibition, % at 10 µM
Kir21 ephys inh = mouse Kir2.1 channel blockers, Kir2.1 inhibitor project, cell-based, secondary, automated electrophysiology; shares compounds with Kir21 inh; inhibition, % at 25 µM; AID 463252, 2010; Kir2.1 cells, automated patch-clamp current inhibition; 320 compounds, 71% hits
CHT inh conf = CHT inhibitors, confirmation, cell-based, membrane potential dye, duplicate; shares compounds with CHT inh; CHT-expressing cells, choline membrane potential dye; LV-to-AA substituted CHT, HEK293 cells; CHT activity remaining % of control (active compounds read low), % at 10 µM; 2,400 compounds, 70% hits;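 active means choline transporter activity left, mean of duplicates at 10 µM, below buffer-only control mean minus 3 SD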;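 further: depolarization triggered by choline at its EC90 following an EC20 pre-addition; 0% = hemicholinium-3 full block and 100% = buffer-only control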
HEK293 MPD ctr = membrane potential effects in parental HEK293, counter-screen for CHT inhibitor project, cell-based, membrane potential dye | AID 493222, 2011 | membrane potential ratio readout (active if shifted either direction beyond buffer ±3SD; no single direction) at 10 µM | choline response; active = decrease or increase beyond buffer ±3SD | 2,400 compounds, 4% hits | shares compounds with CHT inh;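 further: parental cells lack the transporter so any hit is non-specific; ratio is peak minus trough fluorescence over baseline after EC90 choline challenge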
* hit, by the source's call; i = inactive; / = no result shown; + = active, no number. In the library only some 3.2% were active in any assay of this set; here they are far more common. Unless noted, how the calls were made is not given here.

SMILES	TMEM16A act	ANO1 block	CHT allo act	Rce1 inh	Kir21 inh	CHT inh	CHT inh conf	HEK293 MPD ctr	others
CC1CC2(C)C(CCC3C2CCC2(C)C(OP(=O)(N4CC4)N4CC4)CCC32)CC1=O (stereo not given)	i	/	/	/	/	/	/	/
CCNC(=O)C1OC(n2cnc3c(N)ncnc32)C(O)C1O (stereo not given)	i	i	i	i	-0.14	-6.7*	33%*	i
CCC(C)N1C(=O)/C(=C/c2ccc3c(c2)CCN3CCCCl)C(=O)NC1=S (stereo not given)	i	i	i	i	0.43	-5.9*	i	i
C=C(C)CN1CC[C@]23c4c5ccc(O)c4O[C@H]2c2[nH]c4ccccc4c2C[C@@]3(O)C1C5	/	i	i	i	-1.4	-5.3*	/	/
COc1ccc(-c2nc(CSCC(=O)N3CCC4(CC3)OCCO4)c(C)o2)cc1OC	i	i	i	i	-0.58	i	/	/
CN(C)CCOC(=O)c1cn(Cc2ccccc2)c2ccccc12	i	i	i	i	-7*	i	/	/	hERG inh=53%*;KCNK9 inh=i;Kir21 ephys inh=33%*
CCSC1=NN1c1cc(C)nc(N)n1	i	i	i	i	-1.6	i	/	/
C[C@]12CCC(=O)C[C@H]1CC[C@@H]1[C@@H]2CC[C@]2(C)C(=O)CC[C@@H]12	i	/	/	/	/	/	/	/
Cc1ccc(-c2cc(-c3ccc(C)cc3)[n+](-c3ccccc3)c(-c3ccc(C)cc3)c2)cc1	i	100*	i	+	-12*	-5.5*	66%*	3.5*
CCc1ccc(CNCCc2c[nH]c3ccccc23)cc1	i	i	i	i	-15*	i	/	/	hERG inh=53%*;KCNK9 inh=i;Kir21 ephys inh=60%*
CC(=O)O[C@@H]1/C=C/[C@](C)(O)C[C@@H](C)C/C=C/[C@H]2[C@@H]3O[C@]3(C)[C@@H](C)[C@H]3[C@H](Cc4ccccc4)NC(=O)[C@@]312	/	i	i	i	-3.2	-5.1*	71%*	i
O=[N+]([O-])c1oc2ccc3ccccc3c2c1CCO	i	/	/	/	/	/	/	/
S=P(NCCSCc1ccccc1)(N1CC1)N1CC1	i	/	/	/	/	/	/	/
C[C@]12CCC3C(CC[C@H]4C[C@H](O)CC[C@]34C)C1C[C@H](O)[C@@H]2O (stereo not given in full)	i	/	/	/	/	/	/	/
Cc1cccc(CCNCc2cc3cccc(C)c3[nH]c2=O)c1	i	i	i	i	-6.9*	-12*	8.5%*	i	hERG inh=i;KCNK9 inh=i;Kir21 ephys inh=33%*
Cc1ccc(CN2CCN(Cc3ccccc3F)CC2)cc1	i	i	i	i	-11*	i	/	/	hERG inh=i;KCNK9 inh=i;Kir21 ephys inh=58%*
Cc1c(C(=O)O)cc(-c2ccccc2)n1Cc1ccccc1	i	i	i	i	-0.57	-6.3*	7.3%*	-35*
Oc1ccccc1C1NCc2ccccc2-n2cccc21 (stereo not given)	i	i	i	i	-4.5*	i	/	/
CCCCCSc1cc(OC)c(CCN(C)C)cc1OC	i	i	i	i	-6.3*	i	/	/	hERG inh=57%*;KCNK9 inh=i;Kir21 ephys inh=56%*
Cc1ccc(-c2nc3ccc(C)cn3c2CC(=O)N(C)C)cc1	i	i	i	+	0.52	i	/	/
Fc1ccc(C(OCCN2CCCC2)c2ccc(Br)cc2)cc1 (stereo not given)	i	i	i	i	-8.4*	i	/	/	hERG inh=70%*;KCNK9 inh=i;Kir21 ephys inh=i
Fc1ccc(C(OCCN2CCN(CCCc3ccccc3)CC2)c2ccc(F)cc2)cc1	i	i	i	i	-2.3	i	/	/
c1ccc2c(CN3CCCCCC3)c[nH]c2c1	i	i	i	i	0.01	-6*	37%*	i
O=C1NC(=O)C(=Cc2coc3ccccc3c2=O)C(=O)N1	i	i	i	i	0.81	-9.5*	46%*	i
COc1cc(OC)c(OC)cc1CNC(C)C(O)c1ccccc1 (stereo not given)	i	i	i	i	0.21	i	/	/
SMILES	TMEM16A act	ANO1 block	CHT allo act	Rce1 inh	Kir21 inh	CHT inh	CHT inh conf	HEK293 MPD ctr	others
CN1CCc2c([nH]c3ccccc23)C1	i	i	i	i	-1	i	/	/
CCc1ccc(CN2CCN(Cc3ccc(SC)cc3)CC2)cc1	i	i	i	i	-7.2*	i	/	/	hERG inh=60%*;KCNK9 inh=i;Kir21 ephys inh=15%*
CC(C)(C)NCC(O)c1cc(Cl)c(N)c(Cl)c1 (stereo not given)	i	i	i	i	0.12	-5.1*	37%*	i
CCNC(=S)N(C)CCc1cc2c(c(OC)c1C=C1C(=O)N(C)C(=O)N(C)C1=O)OCO2	i	i	i	i	-0.43	i	/	/
COc1c(/C=C2/C(=O)NC(=O)N(C)C2=O)c(CCN(C)C(=O)c2ccccc2)cc2c1OCO2	i	i	i	i	-3.1	-6.5*	57%*	i
CCCC1(CC(C)C)C(=O)NC(=S)NC1=O	i	/	/	/	/	/	/	/
COc1ccc(NC2=NCCCS2)cc1OC	i	i	i	i	1.6	i	/	/
CCOP(=O)(Nc1ccc2c(c1)C(=NNC(N)=S)c1ccccc1-2)OCC	i	/	/	/	/	/	/	/
CCOC(=O)C1(CCc2ccccc2)CCN(Cc2ccc(NC(C)=O)cc2)CC1	i	i	i	i	-0.49	i	/	/
